Source: PubChem BioAssay (National Center for Advancing Translational Sciences (NCATS))
DT40 TDP1 CPT = growth inhibition of DT40 Tdp1-/-;hTDP1 cells with camptothecin (screen for TDP1 inhibitors); actives 12% (n = 420,000); chicken DT40 Tdp1-/-;hTDP1 cells + 20 nM CPT, ATP luminescence, 48 h; AID 686979; Potency, µM (top dose mostly 46.2 µM), for inactives: top-dose activity change, negative = growth inhibition, most hits filed as inhibitors; further: nearly all actives have a fitted effect of over 55% in size
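Chicken DT40 Tdp1-/- cells complemented with human TDP1, 400 cells/well, exposed to compounds plus 20 nM camptothecin for at least 48 h at 37 C; viability read as ATP content by CellTiter-Glo luminescence.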
KB-3-1 tox = kills parental KB-3-1 adenocarcinoma cells. KB-3-1 viability, CellTiter-Glo ATP luminescence, 72 h. Potency, µM (highest dose often 46.1 µM), hits mostly cytotoxic. actives 1.4% (n = 400,000); further: nearly all actives have a fitted effect of over 60% in size
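Screening of KB-3-1 cells (DMEM, 10% FBS, phenol-red free) ran from lowest to highest compound concentration; after 72 h at 37 °C viability was read luminescently and curves fitted.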
KB-V1 MDR tox = kills drug-selected multidrug resistant KB-V1 cells; KB-V1 MDR cells viability, CellTiter-Glo, 72 h; Potency, µM (highest dose often 46.1 µM), most hits filed as cytotoxic; actives 3.4% (n = 400,000); further: nearly all actives have a fitted effect of over 60% in size
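Following 72 h at 37 degrees C with compound, KB-V1 cell viability was read by CellTiter-Glo luminescence, medium being phenol-red-free DMEM plus 10% FBS; concentration-response parameters came from normalized, curve-fitted qHTS data.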
DT40 TDP1 no CPT = qHTS for Inhibitors of human tyrosyl-DNA phosphodiesterase 1 (TDP1): qHTS in cells in absence of CPT. DT40 Tdp1-/- hTDP1 cells, no CPT, ATP luminescence, 48 h. Potency, µM (top dose mostly 46.2 µM), without a hit: at the highest dose activity change, negative = growth inhibition, hits mostly inhibitors. actives 15% (n = 420,000). AID 686978, 2013; further: nearly all actives have a fitted effect of over 55% in size
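Growth of hTDP1-complemented DT40 Tdp1-knockout cells is measured by ATP luminescence after at least 48 hr compound exposure at 37 °C, with DMSO substituting for the 20 nM CPT used in the parallel screen.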
HT1080 IDH1KD tx = kills HT-1080 cells with IDH1 knockdown. HT-1080 IDH1 knockdown viability, ATP luminescence, 48 h. Potency, µM (highest dose often 46.1 µM), for the others: at the highest dose activity, negative = toxicity, hits mostly cytotoxic. actives 2% (n = 360,000). AID 686971;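 further: 0% = DMSO wells and -100% = cell-free medium wells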
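Cytotoxicity counter-line: IDH1KD HT-1080, 48 h, CellTiter-Glo. Curves classed by r2, magnitude and activity.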
HT1080NT lethal = kills 2HG-producing HT-1080-NT fibrosarcoma cells | actives 1.6% (n = 360,000) | HT-1080-NT fibrosarcoma viability, CellTiter-Glo ATP luminescence, 48 h | Potency, µM (series often up to 46.1 µM), for inactives: at the highest dose activity, negative = less viability, usual class: cytotoxic | AID 686970;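 further: NT is the 2HG producing partner of a matched IDH1 knockdown line; 0% = DMSO-treated cells and -100% = media-only wells without cells; nearly all actives have a fitted effect of over 55% in size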
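Luminescent CellTiter-Glo readout after 48 hours of compound exposure at 37 degrees C defined viability of HT-1080-NT cells. Activity was normalized to DMSO wells and cell-free media wells; concentration-response curves were fitted and assigned curve classes.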
Starred values were filed as active, the others as inactive. Hits are enriched below; roughly 19% of the tested compounds scored in any of these assays. The call rests on the fitted dose curve; in most records, active means well fitted curve in the direction sought with a large enough effect; inconclusive means small, poorly fitted or top-dose-only effect, or another doubt; inactive means no such curve, though single readings can be large; an effect the other way counts as inactive or inconclusive. Unless noted, on the % scale 0 is the no-effect control and ±100 the full control effect; potency means the concentration at half of the fitted maximal effect.

How did Clc1ccc(/C=C/c2ccnc3ccccc23)c(Cl)c1 do in these assays?
DT40 TDP1 CPT: 5.6µM*; KB-3-1 tox: inconclusive; KB-V1 MDR tox: inactive; DT40 TDP1 no CPT: 3.5µM*

Results for CC1(C(=O)Nc2ccccc2)CCN1C(=O)C1(c2ccccc2)CC1 (configuration not stated) ?
DT40 TDP1 CPT: inconclusive; KB-3-1 tox: inactive; KB-V1 MDR tox: inactive; DT40 TDP1 no CPT: -24%; HT1080 IDH1KD tx: -3%; HT1080NT lethal: 13%

What do the screens show for `CC(CN1CCN(C)CC1)OC(=O)c1ccc(F)cc1` (configuration not stated)?
DT40 TDP1 CPT: 1%; KB-3-1 tox: inactive; KB-V1 MDR tox: inactive; DT40 TDP1 no CPT: -8%; HT1080 IDH1KD tx: 12%; HT1080NT lethal: 14%

Results for COC(=O)c1ccc(OCC2c3cc(OC)c(OC)cc3CCN2C(=O)C2CC2)cc1 (configuration not stated) ?
DT40 TDP1 CPT: inconclusive; KB-3-1 tox: inactive; KB-V1 MDR tox: inactive; DT40 TDP1 no CPT: inconclusive; HT1080 IDH1KD tx: -18%; HT1080NT lethal: inconclusive

Results for CCc1nnc(NC(=O)CSc2nnc(CNc3cccc(Cl)c3)n2CC)s1 ?
DT40 TDP1 CPT: -19%; KB-3-1 tox: inactive; KB-V1 MDR tox: inactive; DT40 TDP1 no CPT: -3%; HT1080 IDH1KD tx: -3%; HT1080NT lethal: 0%

How did Cc1ccccc1NC(=O)c1c(NC(=O)C(C)Oc2cccc(Cl)c2)sc2c1CCCC2 (configuration not stated) do in these assays?
DT40 TDP1 CPT: -20%; DT40 TDP1 no CPT: -18%

What do the screens show for `Cc1cccc(N/C(N)=N/c2nc(CSc3ccc(Cl)cc3)cc(=O)[nH]2)c1`?
DT40 TDP1 CPT: 8.2µM*; KB-3-1 tox: inactive; KB-V1 MDR tox: inactive; DT40 TDP1 no CPT: 9.2µM*; HT1080 IDH1KD tx: -3%; HT1080NT lethal: 0%

Results for CCS(=O)(=O)N1CCc2cc(C(=O)Nc3ccc(OC)c(Cl)c3)ccc21 ?
DT40 TDP1 CPT: inconclusive; KB-3-1 tox: inconclusive; KB-V1 MDR tox: inactive; DT40 TDP1 no CPT: 18µM*

What do the screens show for `CC1CN(c2nc3c(c(=O)n(Cc4ccc(Cl)c(Cl)c4)c(=O)n3C)n2C)CC(C)O1` (configuration not stated)?
DT40 TDP1 CPT: inconclusive; KB-3-1 tox: inconclusive; KB-V1 MDR tox: 5.2µM*; DT40 TDP1 no CPT: inconclusive; HT1080 IDH1KD tx: -16%; HT1080NT lethal: -7%

What do the screens show for `Cc1ccc(N2CCN(C(=O)NCc3noc4ccc(C)cc34)CC2)c(C)c1`?
DT40 TDP1 CPT: inconclusive; KB-3-1 tox: inactive; KB-V1 MDR tox: inactive; DT40 TDP1 no CPT: inconclusive

Results for Nc1ccc(/C=C/c2ccnc3ccccc23)cc1 ?
DT40 TDP1 CPT: 10µM*; KB-3-1 tox: inactive; KB-V1 MDR tox: inactive; DT40 TDP1 no CPT: 11µM*

How did COC(=O)c1cc(C)nc2c1c(=O)nc(SCc1cc(C)ccc1C)n2C1CC1 do in these assays?
DT40 TDP1 CPT: -9%; KB-3-1 tox: inactive; KB-V1 MDR tox: inactive; DT40 TDP1 no CPT: inconclusive
